Data: the supplement of paper PMC10849652
About 8,800 targets were measured; listed, in parts, are those with a hit and a random draw of the rest. About 0.5% of all pairs of compound and target were hits. Unmarked numbers belong to inactive results.

Experiments:
Assay in all cases: log2 fold change, soluble protein after heating vs DMSO (PISA); higher = thermal stabilisation; K562 lysate, 10 uM; active = over 0.2 and 3.5 SD of the protein, either way, in both replicates (recomputed)
[1] = compound: C=CC(=O)N1CCC[C@@H](n2nc(-c3ccc(Oc4ccccc4)cc3)c3c(N)ncnc32)C1 [ibrutinib]
Summary of the method: (§1)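 Soluble protein was defined as the supernatant remaining after 21,000xg for 90 min, following pooling of heated aliquots and adjustment to 0.5% NP-40 at 4°C. Before that, crude K562 extract at 1 mg/mL protein in PBS pH 7.4 with 1 mM MgCl2 was treated with 10 μM compound for 30 min and heated for 3 min across 48°C-58°C. Quantification used TMTpro 16plex LC-MS/MS with channel sums equalised, and values are log-two fold changes in thermal stability relative to solvent controls from duplicates.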

[2] = compound: CC(=O)c1cnc2ccc(-c3cc(Cl)c(O)c(Cl)c3)nc2c1N[C@H]1CC[C@H](CN(C)C)CC1
Summary of the method: as §1

[3] = compound: CC(C)(C)Cn1c(N)nc2ccc(-c3[nH]c(C(C)(C)C)nc3-c3ccc(F)cc3)nc21 [ralimetinib]
Summary of the method: as §1

[4] = compound: CC(C)(O)CC(=O)NCCn1ccc2ncnc(Nc3ccc(Oc4cccc(C(F)(F)F)c4)c(Cl)c3)c21
Summary of the method: as §1

[5] = compound: CC(C)C1=C2N=C(C=C(N2N=C1)NCC3=CC=CC=C3)NCCCCCCN
Summary of the method: as §1

[6] = compound: CC1=C(C(CC(=O)N1)C2=CC=C(C=C2)C(F)(F)F)C(=O)NC3=C(C=C4C(=C3)C=NN4)F
Summary of the method: as §1

[7] = compound: CC1=C(C2=C(C=C1)C(=O)C3=CC=CC=C3N2CCCN)C
Summary of the method: as §1

[8] = compound: CC1=C(C=C(C=C1)NC(=O)C2=CC(=CC=C2)C(C)(C)C#N)NC3=CC4=C(C=C3)N=CN(C4=O)C
Summary of the method: as §1

[9] = compound: CC1=C(C=C(C=C1)NC(=O)C2=CC(=CC=C2)N(C)C)NC(=O)C3=CC=C(C=C3)O
Summary of the method: as §1

[10] = compound: CC1=CC=C(C=C1)SC2=C3C=C(SC3=CN=C2)C(=O)N
Summary of the method: as §1

[11] = compound: CCCS(=O)(=O)Nc1ccc(F)c(C(=O)c2c[nH]c3ncc(-c4ccc(Cl)cc4)cc23)c1F [vemurafenib]
Summary of the method: as §1

[12] = compound: CCCS(=O)(=O)Nc1ccc(F)c(C(=O)c2c[nH]c3ncc(Cl)cc23)c1F
Summary of the method: as §1

[13] = compound: CCN(CCCOc1ccc2c(Nc3cc(CC(=O)Nc4cccc(F)c4)[nH]n3)ncnc2c1)CCOP(=O)(O)O [barasertib]
Summary of the method: as §1

[14] = compound: CC[C@@H]1C(=O)N(C)c2cnc(Nc3ccc(C(=O)NC4CCN(C)CC4)cc3OC)nc2N1C1CCCC1
Summary of the method: as §1

[15] = compound: CC[C@@H]1C(=O)N(C)c2cnc(Nc3ccc(C(=O)N[C@H]4CC[C@H](N5CCN(CC6CC6)CC5)CC4)cc3OC)nc2N1C(C)C [volasertib]
Summary of the method: as §1

[16] = compound: CCn1c(C(=O)N(C2CC2)C2CC2)cc2c3c(ncn3C)c(Nc3cc(C)n(C)n3)nc21
Summary of the method: as §1

[17] = compound: CCn1cc(-c2ccnc3[nH]c(-c4cccc(CN(C)C)c4)cc23)c(-c2ccc(NC(=O)N(C)C)cc2)n1
Summary of the method: as §1

[18] = compound: CN1CCC(CNc2ccc3ncc(-c4cccc(OC(F)(F)F)c4)n3n2)CC1
Summary of the method: as §1

[19] = compound: CN1CCN(CCOc2cc(OC3CCOCC3)c3c(Nc4c(Cl)ccc5c4OCO5)ncnc3c2)CC1 [saracatinib]
Summary of the method: as §1

[20] = compound: CN1CCN(c2nc(C3=C(c4c[nH]c5ccccc45)C(=O)NC3=O)c3ccccc3n2)CC1 [sotrastaurin]
Summary of the method: as §1

UniProt Q9UBD5, sequence (Q9UBD5 whole entry, looked up): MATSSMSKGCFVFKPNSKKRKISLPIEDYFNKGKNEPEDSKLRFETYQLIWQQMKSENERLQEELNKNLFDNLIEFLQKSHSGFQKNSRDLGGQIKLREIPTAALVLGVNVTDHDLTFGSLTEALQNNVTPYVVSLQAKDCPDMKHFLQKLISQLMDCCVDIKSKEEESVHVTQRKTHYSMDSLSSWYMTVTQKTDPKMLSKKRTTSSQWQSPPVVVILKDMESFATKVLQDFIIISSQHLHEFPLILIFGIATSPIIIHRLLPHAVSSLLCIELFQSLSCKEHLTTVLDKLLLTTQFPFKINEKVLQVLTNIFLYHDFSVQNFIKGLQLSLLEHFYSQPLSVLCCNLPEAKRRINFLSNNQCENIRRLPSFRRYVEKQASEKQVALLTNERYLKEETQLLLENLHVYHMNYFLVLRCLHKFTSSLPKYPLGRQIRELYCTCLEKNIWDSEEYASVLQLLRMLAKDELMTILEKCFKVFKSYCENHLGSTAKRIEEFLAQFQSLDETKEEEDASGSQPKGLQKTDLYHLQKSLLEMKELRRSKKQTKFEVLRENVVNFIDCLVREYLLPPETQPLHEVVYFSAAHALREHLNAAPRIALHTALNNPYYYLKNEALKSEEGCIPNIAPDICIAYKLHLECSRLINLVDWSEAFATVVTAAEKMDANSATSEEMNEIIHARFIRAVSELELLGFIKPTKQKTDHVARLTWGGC
UniProt P43246, sequence (P43246 whole entry, looked up): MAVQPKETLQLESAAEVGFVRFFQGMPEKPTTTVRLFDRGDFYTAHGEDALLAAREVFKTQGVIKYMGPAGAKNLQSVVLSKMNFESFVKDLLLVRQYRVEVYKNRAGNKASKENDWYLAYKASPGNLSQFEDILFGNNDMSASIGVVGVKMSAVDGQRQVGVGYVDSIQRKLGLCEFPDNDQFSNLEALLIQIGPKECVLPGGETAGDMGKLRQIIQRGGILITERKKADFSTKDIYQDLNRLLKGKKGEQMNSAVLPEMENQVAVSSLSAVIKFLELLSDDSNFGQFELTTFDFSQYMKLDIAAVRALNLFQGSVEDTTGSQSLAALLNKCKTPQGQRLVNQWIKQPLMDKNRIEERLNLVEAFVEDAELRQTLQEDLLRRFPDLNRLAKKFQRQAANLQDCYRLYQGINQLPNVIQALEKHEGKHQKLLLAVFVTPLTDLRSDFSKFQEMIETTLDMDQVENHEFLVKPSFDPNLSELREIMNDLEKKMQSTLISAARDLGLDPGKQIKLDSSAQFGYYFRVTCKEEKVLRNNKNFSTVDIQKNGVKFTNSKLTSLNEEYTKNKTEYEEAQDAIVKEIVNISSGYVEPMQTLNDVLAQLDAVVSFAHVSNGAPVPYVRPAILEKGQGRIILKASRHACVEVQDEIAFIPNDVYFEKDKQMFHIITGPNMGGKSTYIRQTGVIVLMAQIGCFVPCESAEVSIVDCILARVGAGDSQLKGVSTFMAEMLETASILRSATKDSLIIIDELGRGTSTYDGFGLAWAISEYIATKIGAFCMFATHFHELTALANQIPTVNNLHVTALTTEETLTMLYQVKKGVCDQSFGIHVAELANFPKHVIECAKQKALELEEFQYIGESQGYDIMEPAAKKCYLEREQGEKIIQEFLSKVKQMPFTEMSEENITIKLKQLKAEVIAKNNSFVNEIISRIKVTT
UniProt P04181, sequence (P04181 whole entry, looked up): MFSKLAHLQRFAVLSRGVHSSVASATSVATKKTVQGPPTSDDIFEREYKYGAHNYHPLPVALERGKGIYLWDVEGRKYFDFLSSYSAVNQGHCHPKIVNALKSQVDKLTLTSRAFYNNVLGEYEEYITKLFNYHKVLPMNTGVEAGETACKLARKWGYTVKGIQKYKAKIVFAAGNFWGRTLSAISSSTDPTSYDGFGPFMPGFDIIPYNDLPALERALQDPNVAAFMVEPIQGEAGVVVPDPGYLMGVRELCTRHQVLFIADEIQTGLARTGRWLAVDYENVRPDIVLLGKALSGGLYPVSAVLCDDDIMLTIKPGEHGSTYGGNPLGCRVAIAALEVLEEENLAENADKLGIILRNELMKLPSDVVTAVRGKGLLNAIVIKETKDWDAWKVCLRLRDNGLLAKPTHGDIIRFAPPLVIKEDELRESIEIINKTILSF
UniProt Q9BXW6, sequence (Q9BXW6 whole entry, looked up): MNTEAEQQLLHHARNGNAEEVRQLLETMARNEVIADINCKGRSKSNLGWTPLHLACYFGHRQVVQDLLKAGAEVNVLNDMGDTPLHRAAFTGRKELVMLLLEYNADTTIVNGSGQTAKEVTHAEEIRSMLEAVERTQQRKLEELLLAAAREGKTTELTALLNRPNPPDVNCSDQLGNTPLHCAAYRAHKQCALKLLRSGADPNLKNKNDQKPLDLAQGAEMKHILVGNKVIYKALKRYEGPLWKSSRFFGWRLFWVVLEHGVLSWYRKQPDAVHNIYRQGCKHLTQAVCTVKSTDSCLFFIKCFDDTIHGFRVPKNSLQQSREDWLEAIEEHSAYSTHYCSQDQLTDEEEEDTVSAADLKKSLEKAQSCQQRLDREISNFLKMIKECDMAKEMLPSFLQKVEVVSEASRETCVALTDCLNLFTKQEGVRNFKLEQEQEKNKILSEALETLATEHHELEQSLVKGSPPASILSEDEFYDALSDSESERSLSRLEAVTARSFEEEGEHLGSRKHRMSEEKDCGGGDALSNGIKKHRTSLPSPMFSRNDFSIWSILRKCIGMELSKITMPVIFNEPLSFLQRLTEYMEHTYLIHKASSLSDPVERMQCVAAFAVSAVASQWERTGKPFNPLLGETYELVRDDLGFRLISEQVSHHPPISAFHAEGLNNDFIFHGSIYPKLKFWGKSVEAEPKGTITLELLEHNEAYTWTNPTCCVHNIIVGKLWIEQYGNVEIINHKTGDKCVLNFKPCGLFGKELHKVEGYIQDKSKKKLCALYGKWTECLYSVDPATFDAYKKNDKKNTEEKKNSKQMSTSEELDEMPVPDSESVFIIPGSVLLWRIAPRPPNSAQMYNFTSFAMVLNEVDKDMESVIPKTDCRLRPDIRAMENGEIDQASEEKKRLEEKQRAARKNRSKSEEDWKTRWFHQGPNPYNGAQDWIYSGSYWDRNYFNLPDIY
UniProt Q9UK39, sequence (Q9UK39 whole entry, looked up): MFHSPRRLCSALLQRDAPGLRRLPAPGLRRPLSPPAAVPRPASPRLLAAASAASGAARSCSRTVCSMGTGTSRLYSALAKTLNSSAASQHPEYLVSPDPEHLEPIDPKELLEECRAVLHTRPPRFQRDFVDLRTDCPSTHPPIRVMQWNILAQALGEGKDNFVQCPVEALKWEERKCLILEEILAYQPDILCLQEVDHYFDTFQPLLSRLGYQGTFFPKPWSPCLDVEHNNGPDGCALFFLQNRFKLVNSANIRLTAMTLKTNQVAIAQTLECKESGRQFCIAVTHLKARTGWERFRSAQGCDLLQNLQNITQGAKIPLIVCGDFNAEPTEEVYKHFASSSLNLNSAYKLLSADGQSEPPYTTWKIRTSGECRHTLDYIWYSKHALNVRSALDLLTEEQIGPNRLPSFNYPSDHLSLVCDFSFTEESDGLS
UniProt P53370, sequence (P53370 whole entry, looked up): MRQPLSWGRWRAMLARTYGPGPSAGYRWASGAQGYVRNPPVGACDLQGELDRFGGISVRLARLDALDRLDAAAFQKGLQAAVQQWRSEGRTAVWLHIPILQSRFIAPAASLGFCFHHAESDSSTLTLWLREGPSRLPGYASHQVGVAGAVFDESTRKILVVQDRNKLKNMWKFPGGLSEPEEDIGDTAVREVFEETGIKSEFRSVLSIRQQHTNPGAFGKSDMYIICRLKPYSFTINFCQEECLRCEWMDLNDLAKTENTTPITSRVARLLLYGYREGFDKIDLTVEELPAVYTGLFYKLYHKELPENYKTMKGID
UniProt Q5TEU4, sequence (Q5TEU4 whole entry, looked up): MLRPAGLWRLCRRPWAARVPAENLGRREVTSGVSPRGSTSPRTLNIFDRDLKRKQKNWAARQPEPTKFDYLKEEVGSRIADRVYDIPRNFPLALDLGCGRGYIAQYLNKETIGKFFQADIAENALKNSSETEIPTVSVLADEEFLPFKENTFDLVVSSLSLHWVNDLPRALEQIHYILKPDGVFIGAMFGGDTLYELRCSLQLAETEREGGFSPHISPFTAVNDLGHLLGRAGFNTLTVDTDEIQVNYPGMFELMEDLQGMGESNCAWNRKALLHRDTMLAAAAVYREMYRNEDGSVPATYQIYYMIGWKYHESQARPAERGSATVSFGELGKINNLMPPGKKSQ
UniProt P49757, sequence (P49757 whole entry, looked up): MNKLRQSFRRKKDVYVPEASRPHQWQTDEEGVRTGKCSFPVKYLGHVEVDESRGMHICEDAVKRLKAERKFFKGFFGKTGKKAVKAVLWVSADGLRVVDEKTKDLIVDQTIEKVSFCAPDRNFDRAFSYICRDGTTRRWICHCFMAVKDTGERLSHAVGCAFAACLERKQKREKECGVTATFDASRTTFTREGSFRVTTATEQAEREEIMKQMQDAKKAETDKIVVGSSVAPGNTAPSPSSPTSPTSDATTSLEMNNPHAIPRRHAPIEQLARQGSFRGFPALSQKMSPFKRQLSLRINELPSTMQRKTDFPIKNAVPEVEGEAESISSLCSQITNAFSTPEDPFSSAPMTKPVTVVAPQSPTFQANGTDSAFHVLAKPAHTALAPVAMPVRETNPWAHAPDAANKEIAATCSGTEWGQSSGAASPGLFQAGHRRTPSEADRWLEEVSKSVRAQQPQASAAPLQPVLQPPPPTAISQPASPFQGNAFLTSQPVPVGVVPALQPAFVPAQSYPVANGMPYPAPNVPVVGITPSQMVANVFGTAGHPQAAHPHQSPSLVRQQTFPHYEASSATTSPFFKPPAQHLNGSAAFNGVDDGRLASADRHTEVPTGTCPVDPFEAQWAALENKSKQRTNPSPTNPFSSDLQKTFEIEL
UniProt O60829, sequence (O60829 whole entry, looked up): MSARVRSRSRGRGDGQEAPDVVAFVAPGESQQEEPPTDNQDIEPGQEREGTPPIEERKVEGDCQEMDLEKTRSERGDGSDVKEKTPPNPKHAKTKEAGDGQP

Target | log2 fold change [1] | log2 fold change [2] | log2 fold change [3] | log2 fold change [4] | log2 fold change [5] | log2 fold change [6] | log2 fold change [7] | log2 fold change [8] | log2 fold change [9] | log2 fold change [10] | log2 fold change [11] | log2 fold change [12] | log2 fold change [13] | log2 fold change [14] | log2 fold change [15] | log2 fold change [16] | log2 fold change [17] | log2 fold change [18] | log2 fold change [19] | log2 fold change [20]
MTA2 (UniProt O94776) | -0.014 | -0.023 | 0.03 | 0.021 | 0.032 | 0.011 | 0.018 | -0.008 | 0.043 | -0.009 | 0.007 | 0.018 | 0.026 | 0.03 | -0.008 | 0.025 | -0.021 | -0.031 | 0.015 | 0.042
NBEAL2 (UniProt Q6ZNJ1) | -0.048 | 0.011 | 0.023 | -0.047 | 0.003 | 0.036 | -0.011 | 0.047 | 0.06 | -0.013 | -0.047 | 0.021 | 0.045 | -0.053 | -0.128 | 0.01 | 0.013 | -0.037 | 0.013 | 0
MSH2 (UniProt P43246) | -0.009 | -0.01 | 0.019 | 0.02 | 0.019 | -0.012 | -0.014 | 0 | 0.037 | 0.019 | -0.014 | 0.001 | 0.007 | -0.033 | -0.068 | 0.038 | 0.003 | -0.055 | 0 | 0.032
NUMB (UniProt P49757) | 0.03 | 0.005 | 0.021 | -0.055 | 0.003 | -0.007 | -0.015 | 0.081 | 0.004 | -0.005 | 0.001 | 0.001 | 0.028 | 0.06 | -0.015 | 0.008 | 0.055 | -0.061 | 0.024 | -0.134
ORC3 isoform 2 (UniProt Q9UBD5) | -0.034 | 0.007 | 0.034 | -0.05 | 0.008 | 0.048 | -0.036 | 0.003 | 0.029 | -0.012 | 0.016 | -0.008 | 0.022 | -0.036 | -0.059 | -0.006 | -0.063 | -0.018 | -0.001 | 0.027
OAT (UniProt P04181) | -0.007 | 0.013 | 0.009 | 0.002 | 0 | -0.045 | -0.018 | -0.006 | 0.034 | -0.009 | 0.066 | 0.003 | -0.012 | -0.019 | -0.014 | -0.006 | -0.119 | 0.014 | -0.004 | -0.024
NSA2 (UniProt O95478) | 0.154 | 0.068 | 0.012 | 0.082 | 0.01 | -0.043 | 0.223 | – | -0.155 | -0.027 | -0.035 | 0.101 | -0.093 | 0.067 | 0.034 | -0.043 | -0.441 | -0.221 | -0.084 | –
NR2F2 (UniProt P24468) | 0.007 | -0.09 | -0.006 | -0.069 | -0.067 | 0.097 | 0.032 | -0.031 | 0.065 | -0.042 | – | -0.081 | 0.01 | – | -0.146 | -0.028 | 0.005 | -0.216 | 0.014 | 0.013
NUDT6 (UniProt P53370) | – | – | 0.065 | -0.033 | 0.054 | – | 0.169 | 0.011 | -0.042 | – | 0.022 | – | – | 0.091 | – | -0.085 | – | – | 0.05 | -0.033
NDUFAF5 (UniProt Q5TEU4) | -0.007 | 0.021 | -0.011 | -0.008 | -0.029 | – | 0.043 | 0.076 | -0.026 | -0.048 | -0.015 | 0.007 | -0.032 | 0.127 | 0.04 | -0.103 | -0.052 | 0.035 | 0.179 | 0
NAA16 (UniProt Q6N069) | -0.047 | 0.097 | -0.179 | 0.085 | – | 0.092 | 0.105 | – | 0.147 | 0.062 | 0.902 (active) | -0.048 | 0.246 | -0.049 | -0.078 | 0.057 | – | – | -0.012 | –
NUB1 isoform 2 (UniProt Q9Y5A7) | – | – | – | – | – | – | – | 0.075 | – | – | – | – | – | – | – | – | – | – | – | -0.003
NEXN (UniProt Q0ZGT2) | 0.173 | -0.008 | 0.257 | 0.057 | 0.066 | -0.012 | -0.065 | – | 0.101 | -0.017 | 0.073 | 0.218 | 0.101 | -0.132 | 0.051 | 0.075 | -0.231 | 0.209 | 0.026 | –
PAPOLG (UniProt Q9BWT3) | – | – | 0.01 | -0.071 | -0.19 | -0.089 | 0.012 | -0.028 | -0.092 | – | -0.176 | – | – | -0.04 | – | -0.02 | -0.013 | -0.049 | -0.235 | 0.031
PAGE4 (UniProt O60829) | 0.056 | -0.029 | 0.028 | -0.077 | 0.072 | – | -0.014 | 0.04 | 0.078 | 0.004 | – | 0.015 | 0.108 | 0.039 | 0.002 | -0.042 | 0.476 | -0.158 | 0.046 | 0.092
NSUN7 (UniProt Q8NE18) | 0.076 | -0.025 | 0.168 | -0.137 | 0.042 | – | – | 0.102 | -0.009 | -0.017 | -0.098 | -0.046 | -0.084 | -0.016 | 0.077 | -0.049 | -0.039 | -0.032 | – | 0.017
NOCT (UniProt Q9UK39) | – | 0.001 | 0.068 | -0.06 | 0.014 | 0.004 | 0.114 | -0.012 | -0.066 | 0.064 | – | -0.04 | – | 0 | 0.02 | 0.004 | – | – | -0.103 | -0.073
MYH6 (UniProt P13533) | 0.793 (active) | -0.017 | 0.045 | -0.157 | 0.01 | – | – | 0.047 | -0.081 | -0.172 | – | -0.081 | 0.006 | 0.215 | 0.084 | -0.137 | – | – | – | -0.017
ORC3 (UniProt Q9UBD5) | – | 0.161 | – | – | – | -0.007 | – | – | – | 0.03 | – | -0.16 | – | – | 0.003 | – | 0.185 | -0.06 | – | –
OSBPL1A (UniProt Q9BXW6) | 0.019 | -0.002 | – | – | 0.116 | 0.152 | -0.069 | 0.012 | – | -0.028 | – | 0.028 | 0.007 | – | 0.019 | – | -0.095 | 0.05 | 0.013 | 0.038
